outcome, Potency and max activation data for nine compounds are collected here from PubChem BioAssay (Tox21).

In test [1] the target is Progesterone receptor (Homo sapiens) (UniProt P06401). Kind of test: qHTS assay to identify small molecule agonists of the progesterone receptor (PR) signaling pathway (AID 1346784; calls by dose curve; further: nearly all actives have a fitted effect of over 30% in size). In short, it runs like this:
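Compounds were tested for PR agonism in HEK 293T cells bearing a beta-lactamase gene under UAS control. Treatment lasted 16 hr at 37C; signal came from fluorescence of a FRET substrate.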

Test [2] shares this target. Nature of the test: qHTS assay to identify small molecule antagonists of the progesterone receptor (PR) signaling pathway (AID 1346795; active means well fitted inhibition curve with a large enough effect in the signal ratio in the repeat runs, not every such curve was filed as active; the % refers to the signal ratio; further: potency means the concentration at half of the fitted maximal effect). The method in brief:
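In HEK293T cells bearing the PR-UAS-bla reporter, compound effects on promegestone-driven (1 nM) beta-lactamase expression are assessed after 16 hr using a fluorescent FRET substrate incubated 2 hr at room temperature.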

Test [3] can be described thus: qHTS assay to identify small molecule agonists of the progesterone receptor (PR) signaling pathway - cell viability counter screen (AID 1346799; calls by dose curve; further: nearly all actives have a fitted effect of over 45% in size). The method in brief:
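Here, 3,000 PR-UAS-bla HEK293T cells per well were treated with compounds for 16 hr after a 6 hr preincubation at 37C and 5% CO2; cell viability is the CellTiter-Glo luminescence signal.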

The nature of test [4]: qHTS assay to identify small molecule antagonists of the TGF-beta/Smad signaling pathway - cell viability counter screen (AID 1346824). Further: nearly all actives have a fitted effect of over 50% in size. The method in brief:
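Cytotoxicity counter-screen run in the same wells as the beta-lactamase Smad reporter read: CellTiter-Glo luminescence after 30 min at room temperature. HEK 293T SBE-bla cells had 5 hr compound exposure at 37 C with TGF-beta1 (0.25 ng/mL stock).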

Test [5] can be described thus: qHTS assay to identify small molecule agonists of the TGF-beta/Smad signaling pathway - cell viability counter screen (AID 1346829). Further: top concentration of the series differs between compounds; nearly all actives have a fitted effect of over 45% in size. In short, it runs like this: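 Luminescence from CellTiter-Glo, read after a 30 min room-temperature incubation, gives cell viability of SBE-bla HEK 293T cells treated 5 hr with compounds at 37 C.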
Test [6] can be described thus: qHTS assay to identify small molecule agonists of the TGF-beta/Smad signaling pathway (AID 1346859; active means well fitted activation curve with a large enough effect in the signal ratio in the repeat runs, not every such curve was filed as active; the % refers to the signal ratio; further: series mostly up to about 77 µM). In short, it runs like this:
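Each well held 4,000 SBE-bla HEK 293T cells incubated overnight before compound addition; 5 hr later the cleavable FRET substrate went on for 2 hr at room temperature, and fluorescence was read at two emissions.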

Test [7] has as its target Thyrotropin-releasing hormone receptor (Homo sapiens) (UniProt P34981). Kind of test: qHTS assay to identify small molecule antagonists of the thyrotropin-releasing hormone receptor (TRHR) signaling pathway (AID 1346877; active means well fitted inhibition curve with a large enough effect in the repeat runs, not every such curve was filed as active; further: series mostly up to about 51 µM). The method in brief:
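Antagonist mode: after a 5 min room-temperature compound exposure, cells were stimulated with 1 nM (final) TRH. Dye-loaded TRHR-HEK293 cells were used, and calcium-dependent fluorescence was followed for 3 min, with 15-point titrations run in triplicate.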

The target is the same in test [8]. Kind of test: qHTS assay to identify small molecule agonists of the thyrotropin-releasing hormone receptor (TRHR) signaling pathway (AID 1346891; calls by dose curve; further: series mostly up to about 58 µM). The method in brief:
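Screening of agonists relied on calcium signalling in HEK293 cells expressing human TRHR: dye loading 2 h at 37 °C preceded compound addition and a 3-min fluorescence time course.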

Test [9] is described as follows: Caspase-3/7 induction in HepG2 cells by small molecules, qHTS assay (AID 1346978). Further: nearly all actives have a fitted effect of over 15% in size. In short, it runs like this:
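Caspase-3/7 induction was measured by Caspase-Glo 3/7 luminescence (30 min, room temperature) after a 17 hr compound exposure of wild-type HepG2 cells seeded at 2,000 per well and pre-incubated 5 hr.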

Test [10] in a line: Caspase-3/7 induction in CHO-K1 cells by small molecules, qHTS assay (AID 1346980). Further: nearly all actives have a fitted effect of over 15% in size. In short, it runs like this: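 Luminescent Caspase-Glo 3/7 read (30min, room temperature) quantified apoptosis induction. Cells were wild-type CHO-K1, treated with compound for 17hr at 37 C and 5% CO2.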
Test [11] has as its target Nuclear receptor subfamily 1 group I member 2 (Homo sapiens) (UniProt O75469). Kind of test: Human pregnane X receptor (PXR) small molecule agonists, qHTS assay (AID 1346982). Further: nearly all actives have a fitted effect of over 35% in size. Further: potency means the concentration at half of the fitted maximal effect. In short, it runs like this: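 Agonist mode: luminescence from ONE-Glo after 24 h compound exposure at 37C in HepG2 cells carrying hPXR-responsive CYP3A4 luciferase, plated in charcoal-stripped serum medium 5 h beforehand.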

In test [12] the target is Nuclear receptor subfamily 1 group I member 2 (Rattus norvegicus) (UniProt Q9R1A7). Kind of test: Rat pregnane X receptor (rPXR) activation by small molecules, qHTS assay (AID 1346983). Further: nearly all actives have a fitted effect of over 20% in size. As to conditions: rPXR luciferase reporter cells, One-Glo luminescence, 24 h; max activation: active compounds read high. The method in brief:
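Luminescent readout (One-Glo luciferase, 30 min room temperature) followed 24 hr compound treatment at 37 C of rPXR cells plated 2,000 per well and preincubated 5hr; qHTS format with compounds delivered in DMSO.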

Test [13] addresses Nuclear receptor subfamily 1 group I member 2 (Homo sapiens) (UniProt O75469). Kind of test: CYP3A4 induction through human pregnane X receptor (PXR) by small molecules, qHTS assay (AID 1346984). Further: nearly all actives have a fitted effect of over 40% in size. Further: potency means the concentration at half of the fitted maximal effect. The method in brief: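 Read-out is luminescence after One-Glo addition, following a 3 hr, 37C incubation with Luciferin-IPA CYP3A4 substrate (3uM final). Before that, compounds were on DPX-2 cells (HepG2 co-transfected with PXR element plus CYP3A4-promoter luciferase) for 24 hr at 37C.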

The target of test [14] is Cytochrome P450 2D6 (Homo sapiens) (UniProt P10635). Kind of test: Cytochrome P450 Family 2 Subfamily D Member 6 (CYP2D6) small molecule antagonists: luciferase reporter qHTS assay (AID 1671196). Further: nearly all actives have a fitted effect of over 50% in size. Further: potency means the concentration at half of the fitted maximal effect. The method in brief:
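CYP2D6 activity was followed as luminescence from its luciferin product after a 1 h NADPH-driven reaction at room temperature. Enzyme-substrate mix and compound were pre-incubated for 10 min, and the signal was read 20 min after adding detection reagent.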

A short description of test [15]: Human pregnane X receptor (PXR) small molecule agonists, qHTS cell viability counter screen (AID 1346977). Further: nearly all actives have a fitted effect of over 50% in size. In short, it runs like this:
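Tox21 qHTS format; PXR-Luc HepG2, 2,000/well, charcoal-stripped FBS 5%. Cpd exposure 24hr. Read: CellTiter-Fluor fluorescence, multiplexed with luciferase.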

A short description of test [16]: Caspase-3/7 induction in HepG2 cells by small molecules, qHTS cell viability counter screen (AID 1346981). Further: series mostly up to about 92 µM; nearly all actives have a fitted effect of over 30% in size. The method in brief: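 CellTiter-Fluor fluorescence measured viability in the same wells used for Caspase-Glo 3/7. HepG2 (wild type) at 2,000 cells/well were pre-incubated 5 hr, dosed, and given reagent at 16 hr, with 1 hr further at 37C.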
Test [17] concerns the target Cytochrome P450 2C19 (Homo sapiens) (UniProt P33261). Kind of test: Cytochrome P450 Family 2 Subfamily C Member 19 (CYP2C19) small molecule antagonists: luciferase reporter qHTS assay (AID 1671197). Further: nearly all actives have a fitted effect of over 65% in size. Further: potency means the concentration at half of the fitted maximal effect. The method in brief:
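CYP2C19 P450-Glo, 1536-well qHTS. Cpd + enzyme/proluciferin substrate 10 min RT; + NADPH regen, 37C 1 h; stop with luciferin detection reagent, 20 min RT, luminescence (RLU). Pos ctrl ketoconazole.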

Test [18] in a line: qHTS assay to identify small molecule antagonists of the progesterone receptor (PR) signaling pathway - cell viability counter screen (AID 1346798). Further: nearly all actives have a fitted effect of over 50% in size. Further: potency means the concentration at half of the fitted maximal effect. In short, it runs like this:
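Following a 4 hr attachment, PR-UAS-bla HEK293T cells in charcoal-stripped FBS medium were exposed to compounds with R5020 for 16 hr; CellTiter-Glo was added and luminescence read after 30 min at room temperature.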

A short description of test [19]: Caspase-3/7 induction in CHO-K1 cells by small molecules, qHTS cell viability counter screen (AID 1346979). Further: nearly all actives have a fitted effect of over 35% in size. The method in brief: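 CellTiter-Fluor viability check, qHTS format: wild-type CHO-K1, 16hr compound treatment, 1hr reagent incubation, fluorescence read.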

Structures are written as SMILES. Values without a mark were called inactive. Inconclusive results are not listed. Active and inactive are the calls of the source. Unless noted, the call rests on the fitted dose curve; in most records, active means well fitted curve in the direction sought with a large enough effect in the repeat runs; inconclusive means weak or mixed curves; inactive means no such curve, though single readings can be large; an effect the other way counts as inactive or inconclusive.
On the % scale 0 is the no-effect control and ±100 the full control effect.

Chain of Cytochrome P450 2C19 (Homo sapiens) (P33261 whole entry, looked up): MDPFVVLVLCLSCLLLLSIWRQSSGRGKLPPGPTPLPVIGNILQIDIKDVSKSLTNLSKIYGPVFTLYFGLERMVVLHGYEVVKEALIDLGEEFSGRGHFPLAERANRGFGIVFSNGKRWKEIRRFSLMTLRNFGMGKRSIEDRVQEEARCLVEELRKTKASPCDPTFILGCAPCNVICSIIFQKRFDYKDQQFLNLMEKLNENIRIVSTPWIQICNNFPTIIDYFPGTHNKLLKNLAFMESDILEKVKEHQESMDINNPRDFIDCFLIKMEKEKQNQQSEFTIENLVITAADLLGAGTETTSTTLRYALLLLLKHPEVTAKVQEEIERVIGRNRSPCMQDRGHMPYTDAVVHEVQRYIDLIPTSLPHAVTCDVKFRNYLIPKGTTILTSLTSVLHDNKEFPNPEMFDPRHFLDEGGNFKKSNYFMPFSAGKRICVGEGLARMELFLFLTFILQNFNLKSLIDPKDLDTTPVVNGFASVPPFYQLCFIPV
Chain of Nuclear receptor subfamily 1 group I member 2 (Rattus norvegicus) (Q9R1A7 whole entry, looked up): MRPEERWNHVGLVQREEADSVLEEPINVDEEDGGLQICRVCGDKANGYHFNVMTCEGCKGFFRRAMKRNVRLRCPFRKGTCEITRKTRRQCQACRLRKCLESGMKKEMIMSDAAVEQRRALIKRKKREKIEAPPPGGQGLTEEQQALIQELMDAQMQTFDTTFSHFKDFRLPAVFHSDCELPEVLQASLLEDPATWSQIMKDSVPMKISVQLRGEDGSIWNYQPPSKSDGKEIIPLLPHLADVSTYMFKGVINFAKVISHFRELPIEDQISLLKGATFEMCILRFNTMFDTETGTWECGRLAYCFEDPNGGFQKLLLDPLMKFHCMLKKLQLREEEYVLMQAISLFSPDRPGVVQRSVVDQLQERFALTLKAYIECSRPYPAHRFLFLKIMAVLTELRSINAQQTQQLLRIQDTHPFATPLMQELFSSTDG
Chain of Cytochrome P450 2D6 (Homo sapiens) (P10635 whole entry, looked up): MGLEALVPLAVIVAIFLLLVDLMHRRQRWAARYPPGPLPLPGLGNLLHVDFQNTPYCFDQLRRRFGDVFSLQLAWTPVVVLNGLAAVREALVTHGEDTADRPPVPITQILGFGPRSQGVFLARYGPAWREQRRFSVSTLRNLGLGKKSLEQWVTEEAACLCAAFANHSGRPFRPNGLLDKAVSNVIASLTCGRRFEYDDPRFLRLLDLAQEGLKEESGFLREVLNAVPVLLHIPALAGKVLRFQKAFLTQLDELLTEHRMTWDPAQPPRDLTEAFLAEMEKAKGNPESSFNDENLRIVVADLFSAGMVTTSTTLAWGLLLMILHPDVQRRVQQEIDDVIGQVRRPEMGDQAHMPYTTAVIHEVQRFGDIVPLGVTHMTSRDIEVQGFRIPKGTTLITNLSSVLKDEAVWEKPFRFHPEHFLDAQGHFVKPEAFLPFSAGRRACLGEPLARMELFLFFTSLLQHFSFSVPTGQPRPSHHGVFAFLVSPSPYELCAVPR
Chain of Thyrotropin-releasing hormone receptor (Homo sapiens) (P34981 whole entry, looked up): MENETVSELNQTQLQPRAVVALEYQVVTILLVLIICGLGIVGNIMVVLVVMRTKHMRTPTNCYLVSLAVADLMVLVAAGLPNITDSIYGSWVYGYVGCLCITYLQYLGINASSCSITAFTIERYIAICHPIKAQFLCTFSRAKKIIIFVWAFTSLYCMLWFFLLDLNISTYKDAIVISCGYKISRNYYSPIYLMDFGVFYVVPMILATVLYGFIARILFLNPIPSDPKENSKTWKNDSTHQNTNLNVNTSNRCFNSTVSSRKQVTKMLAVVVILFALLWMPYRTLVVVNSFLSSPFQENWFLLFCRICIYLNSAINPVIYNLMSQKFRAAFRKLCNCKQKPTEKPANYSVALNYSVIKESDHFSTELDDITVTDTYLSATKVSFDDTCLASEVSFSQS
Chain of Progesterone receptor (Homo sapiens) (P06401 whole entry, looked up): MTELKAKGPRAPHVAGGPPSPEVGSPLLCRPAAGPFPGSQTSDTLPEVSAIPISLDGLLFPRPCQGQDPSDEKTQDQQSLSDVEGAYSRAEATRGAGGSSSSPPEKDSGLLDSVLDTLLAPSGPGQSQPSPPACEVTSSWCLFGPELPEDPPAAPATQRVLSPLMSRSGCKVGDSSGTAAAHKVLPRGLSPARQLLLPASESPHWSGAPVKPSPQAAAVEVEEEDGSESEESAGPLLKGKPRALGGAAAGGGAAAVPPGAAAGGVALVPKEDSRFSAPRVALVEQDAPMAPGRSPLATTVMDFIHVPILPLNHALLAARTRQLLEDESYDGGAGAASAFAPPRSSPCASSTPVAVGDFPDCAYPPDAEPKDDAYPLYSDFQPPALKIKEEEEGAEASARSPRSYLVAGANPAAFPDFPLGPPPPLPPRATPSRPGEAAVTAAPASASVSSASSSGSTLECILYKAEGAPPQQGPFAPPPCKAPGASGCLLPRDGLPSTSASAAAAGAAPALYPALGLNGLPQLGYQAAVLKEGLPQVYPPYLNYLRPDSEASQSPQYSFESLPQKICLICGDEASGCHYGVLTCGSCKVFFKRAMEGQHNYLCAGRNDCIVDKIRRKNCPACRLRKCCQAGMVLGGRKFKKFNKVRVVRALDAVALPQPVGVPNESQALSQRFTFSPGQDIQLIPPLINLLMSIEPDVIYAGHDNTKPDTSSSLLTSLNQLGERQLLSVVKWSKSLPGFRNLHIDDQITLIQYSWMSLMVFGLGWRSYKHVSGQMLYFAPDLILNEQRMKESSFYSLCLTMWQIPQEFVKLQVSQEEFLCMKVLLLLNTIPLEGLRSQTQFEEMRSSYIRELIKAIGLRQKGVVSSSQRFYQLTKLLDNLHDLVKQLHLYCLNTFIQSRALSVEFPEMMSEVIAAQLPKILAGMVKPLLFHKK
Chain of Nuclear receptor subfamily 1 group I member 2 (Homo sapiens) (O75469 whole entry, looked up): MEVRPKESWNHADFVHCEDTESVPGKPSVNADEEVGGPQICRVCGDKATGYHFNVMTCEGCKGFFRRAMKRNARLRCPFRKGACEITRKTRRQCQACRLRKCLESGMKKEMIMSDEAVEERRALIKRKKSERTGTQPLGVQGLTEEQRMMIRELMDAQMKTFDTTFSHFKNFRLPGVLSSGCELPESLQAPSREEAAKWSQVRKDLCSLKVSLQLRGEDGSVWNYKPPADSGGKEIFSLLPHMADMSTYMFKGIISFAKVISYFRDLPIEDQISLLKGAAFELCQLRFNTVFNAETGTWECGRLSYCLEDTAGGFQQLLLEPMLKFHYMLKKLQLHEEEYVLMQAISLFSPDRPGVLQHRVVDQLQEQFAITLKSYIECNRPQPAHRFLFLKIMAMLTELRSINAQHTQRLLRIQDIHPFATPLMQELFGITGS

For the compound `Cc1ccccc1N=Nc1ccc(N=Nc2c(O)ccc3ccccc23)c(C)c1`, the compound was classed as inactive in test [1], in [6], in test [7] and in test [9]. The Potency result in [2], in test [3], in [4], in [5], in [8] and in [10] was “inactive” each time. The Potency entry in [11] and in [14] was “inactive” throughout. In addition, in test [12], the max activation is 6.7%. Also, the Potency in test [13] was 7.94 µM (active).
As to `Cc1occc1S`, the call in test [1], in test [6], in [7] and in test [9] was inactive. Besides, the Potency result in test [2], in [3], in test [4], in test [5], in test [8] and in test [15] was “inactive” each time. In addition, the Potency result in test [10], in test [16] and in test [14] was “inactive” throughout. The results for the Potency in test [11] and in [17] were 61.1 µM (active) and 56.4 µM (active), respectively.
As for `CN1CCC(OC(c2ccccc2)c2ccccc2)CC1`, the result in [1], in test [6], in test [7] and in [9] was inactive. Further, the Potency result in [2], in test [4], in test [5], in [8], in test [10] and in [16] was “inactive” in each case.
Consider `Cc1cccc(Oc2ccccc2)c1`, for which the call in test [1], in [6], in test [7] and in test [9] was inactive. In addition, the Potency entry in [2], in test [4], in test [5], in [15], in test [19] and in [10] was “inactive” each time. Further, the Potency entry in test [16] and in test [11] was “inactive” each time. Also, the figures for the Potency in [18] and in [14] were 21.1 µM (active) and 34.7 µM (active), respectively.
Consider `CCCC(C)C`, for which the compound was classed as inactive in test [1], in [6], in test [7] and in test [9]. For the same compound, the Potency entry in test [2], in [4], in test [5], in [8], in test [15] and in test [19] was “inactive” each time. Also, the Potency result in [10], in test [16] and in test [14] was “inactive” throughout. Further, in test [17], the Potency is 71.7 µM (active).
For the compound `CC1(C)CCC(C)(C)c2cc(NC(=O)c3ccc(C(=O)O)cc3)ccc21`, the result in test [1], in [6] and in test [9] was inactive. In test [2], the Potency is 16.8 µM (active). In addition, the Potency entry in [4], in [5], in test [15], in [10], in test [11] and in test [13] was “inactive” each time. The Potency result in test [14] and in test [17] was “inactive” each time. The max activation in [12] was -8.01%.
As to `Cc1ccc(O)c([C@H](CCN(C(C)C)C(C)C)c2ccccc2)c1`, the call in [1], in [6], in test [7] and in test [9] was inactive. Moreover, the Potency result in [2], in test [4], in [5], in [19] and in [10] was “inactive” in each case. Also, the max activation in test [12] is 2.91%. The Potency in [14] is 3.09 µM (active).
On to `C[C@@H](C1=C(CCN(C)C)Cc2ccccc21)c1ccccn1`, for which the outcome in test [1], in test [6] and in test [9] was inactive. In addition, the Potency entry in test [2], in test [3], in test [4], in test [5], in test [19] and in test [10] was “inactive” in each case. Moreover, the Potency result in test [16], in [11] and in test [17] was “inactive” in each case. The Potency in test [14] is 11 µM (active).
`CCC(=O)OC(C)(C)C1CC=C(C)CC1` (stereo not given): the result in [1], in [6] and in [9] was inactive. Also, the Potency entry in test [2], in [18], in test [4], in test [5], in test [15] and in test [10] was “inactive” each time. Besides, the Potency result in test [16] and in [11] was “inactive” in each case.
